Sampled rows, rich in hits. Any-hit rate of the full collection: about 7.9%.
SW480 rereplic = induces DNA re-replication in SW480 colon adenocarcinoma cells | SW480 DNA re-replication, Hoechst DNA content imaging, 48 h | Potency, µM (top dose mostly 46.1 µM), for inactives: top-dose re-replication activation, actives largely listed as activators | 340,000 compounds, 1.8% hits | AID 624297; note: % of control where 0% means no effect; nearly all actives have a fitted effect of over 55% in size
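First, 250 cells per well were seeded. Next, compound or vehicle (23 nL) was pinned in, plates sat 48 hr at 37 C. Finally Hoechst was added for 40 min before fluorescence scanning.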
HT1080-NT tox = kills 2HG-producing HT-1080-NT fibrosarcoma cells; HT-1080-NT fibrosarcoma viability, CellTiter-Glo ATP luminescence, 48 h; 360,000 compounds, 1.6% hits; AID 686970; Potency, µM (doses to about 46.1 µM), for the others: at the highest dose activity, negative = less viability, actives largely listed as cytotoxic;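 note: NT is the 2HG producing partner of a matched IDH1 knockdown line; 0% = DMSO-treated cells and -100% = media-only wells without cells; nearly all actives have a fitted effect of over 55% in size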
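Viability of the 2HG-overproducing fibrosarcoma line after 48 hours of compound exposure at 37 degrees C was determined by luminescence with CellTiter-Glo, and concentration-effect curves were then fitted and categorized.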
MCF10A rerep = DNA re-replication induction in MCF 10a cells. 350,000 compounds, 2.9% hits. Potency, µM (series often up to 46.1 µM), for inactives: top-dose activity, positive = re-replication, actives largely listed as activators. AID 624296. MCF 10A DNA re-replication, Hoechst nuclear intensity, 48 h; note: % of control where 0% means no effect; nearly all actives have a fitted effect of over 50% in size
KB-V1 MDR tox = kills drug-selected multidrug resistant KB-V1 cells | KB-V1 MDR cells viability, CellTiter-Glo, 72 h | Potency, µM (doses to about 46.1 µM), most hits filed as cytotoxic | 400,000 compounds, 3.4% hits | AID 1347076; note: % is set by controls: 0 for no effect and ±100 for the full control effect; nearly all actives have a fitted effect of over 60% in size
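Following 72 h at 37 degrees C with compound, KB-V1 cell viability was read by CellTiter-Glo luminescence, medium being phenol-red-free DMEM plus 10% FBS; concentration-response parameters came from normalized, curve-fitted qHTS data.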
KB-3-1 cytotox = KB-3-1 parental cell cytotoxicity | 400,000 compounds, 1.4% hits | KB-3-1 viability, CellTiter-Glo ATP luminescence, 72 h | AID 1347075 | Potency, µM (titrated, usually from 46.1 µM), usual class: cytotoxic; note: % is set by controls: 0 for no effect and ±100 for the full control effect; nearly all actives have a fitted effect of over 60% in size
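Multi-concentration cytotoxicity screen in KB-3-1 cells grown in DMEM lacking phenol red with 10% FBS. After 72 h at 37 °C with compound, ATP-dependent luminescence was recorded.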
HT1080 IDH1KD tx = toxicity to HT-1080 IDH1 knockdown cells (counter line) | HT-1080 IDH1 knockdown viability, ATP luminescence, 48 h | Potency, µM (top dose mostly 46.1 µM), for the others: at the top dose activity, negative = toxicity, usual class: cytotoxic | 360,000 compounds, 2% hits;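 note: 0% = DMSO wells and -100% = cell-free medium wells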
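% activity derives from luminescence (CellTiter-Glo), normalised to DMSO and no-cell wells. HT-1080-IDH1KD cells, 750/well, had 48 h compound exposure at 37 °C.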
Numbers without * were called inactive; i = inactive; ? = inconclusive; . = no result shown; [ ] = dose if it differs, or a comment. Calls come from the whole dose curve; as a rule, active = well fitted curve in the direction sought with a large enough effect; inconclusive = small, poorly fitted or top-dose-only effect, or another doubt; inactive = no such curve, though single readings can be large; an effect the other way counts as inactive or inconclusive. Potency is the fitted concentration of half-maximal effect.

SMILES	SW480 rereplic	HT1080-NT tox	MCF10A rerep	KB-V1 MDR tox	KB-3-1 cytotox	HT1080 IDH1KD tx
COCCNc1nc(NCc2ccc(C)cc2C)c2sccc2n1	.	-11%	.	i	i	-29%
Cc1cnc(=O)[nH]c1SCC(=O)c1ccc(F)cc1	74%	-28%	18µM*	i	i	-14%
Nc1c(C(=O)NC2CC2)c2nc3ccccc3nc2n1-c1ccc2c(c1)OCO2	?	-2%	2.9µM*	i	i	-3%
N#Cc1c(-c2ccccc2)cc(-c2cccs2)nc1SCC(=O)O	-2%	-4%	29%	i	i	-9%
CCOC(=O)c1c(-c2ccc(OC)cc2)csc1/N=C/C1C(=O)CCCC1=O	?	?	?	i	i	18µM*
CCc1ccccc1NC(=O)CN(C)C(=O)CSc1nc2cc(Cl)ccc2s1	?	15%	-50%	15µM*	i	5%
Cc1ccc(NC(=O)Cc2nn(C)c(=O)c3ccccc23)cc1F	7%	?	9%	2.1µM*	7.3µM*	?
O=C(Nc1ccon1)c1ccc2c(c1)OCO2	-9%	1%	16%	i	i	-2%
Cc1ccc(N2C(=O)CS(=O)(=O)C23C(=O)N(Cc2ccccc2C)c2ccccc23)cc1Cl (centres undefined)	.	.	.	i	i	.
Cc1ccc(S(=O)(=O)Nc2ccc3c(c2)CCC3)cc1	-96%	-25%	12%	21µM*	?	-28%
CCN1C(=O)[C@H]2[C@@H](c3ccc(-c4ccccc4)cc3)N3CCCC[C@@]3(C(=O)OC)[C@H]2C1=O	?	-21%	0%	i	?	-22%
COC(=O)c1cc(=O)nc(NN=Cc2ccco2)s1	.	19%	.	i	i	12%
CCn1cc[n+](C)c1P(c1ccccc1)c1ccccc1	-1%	-18%	-1%	i	7.3µM*	-23%
Cc1ccc(S(=O)(=O)Nc2cccc(C(=O)NCC(c3ccco3)N3CCCC3)c2)cc1F (centres undefined)	23µM*	?	21%	?	?	-5%
C[C@@H]1CN([C@@H](C)CO)C(=O)CCCn2nncc2CO[C@H]1CN(C)C(=O)CCC(F)(F)F	.	0%	.	i	i	9%
N#Cc1c(-c2ccc(Cl)cc2)cc(-c2cccs2)nc1SCC(=O)O	5%	-1%	23µM*	i	i	-24%
COC(=O)C1=C(C)N(Cc2ccccc2)C(=NCCc2cccnc2)N[C@H]1c1ccc(Br)cc1	?	?	29%	i	?	?
O=C(CCc1c[nH]c2ccccc12)Nc1ncccc1O	-6%	-29%	0%	i	i	-24%
CCOc1cc(CNc2ccc(CNc3ncn[nH]3)cc2)ccc1OCc1ccccc1	-44%	14%	21%	18µM*	23µM*	-2%
Cc1ccccc1C(=O)N1CC(=O)Nc2ccc(Cl)cc2C1c1ccccc1 (centres undefined)	.	.	.	i	i	.
O=C(Nc1nc(-c2ccc3ccccc3c2)cs1)C1CCN(S(=O)(=O)c2cccs2)CC1	-137%	-7%	-43%	2.6µM*	4.6µM*	-20%
C=C(CN(C)C)C(=O)c1ccc(OC2OC(COC(C)=O)C(OC(C)=O)C(OC(C)=O)C2OC(C)=O)cc1 (centres undefined)	5.8µM*	?	?	?	?	4.6µM*
O=C(Nc1cc(Cl)ccc1Cl)c1cc(S(=O)(=O)NCCc2ccccc2)ccc1F	.	.	.	i	i	.
O=C(Nc1ccccc1)OCCOc1ccc(Br)cc1	22%	10%	18µM*	i	i	1%
Cc1cc(C)nc(SCC(=O)Nc2ccccc2[N+](=O)[O-])n1	-3%	4%	1%	23µM*	i	4%
SMILES	SW480 rereplic	HT1080-NT tox	MCF10A rerep	KB-V1 MDR tox	KB-3-1 cytotox	HT1080 IDH1KD tx
O=c1oc(-c2cccs2)nc2sc3c(c12)CCCC3	?	-1%	18µM*	i	i	0%
CC(C)(C)c1ccc(CC(=O)N2CCC2(C)C(=O)Nc2cccc3ccccc23)cc1 (centres undefined)	.	?	.	i	i	?
O=C(CCl)Nc1ccccc1C(=O)c1ccccc1	15µM*	?	7.3µM*	i	i	-6%
CC(=O)Nc1ccc(S(=O)(=O)N(CCCN2CCOCC2)Cc2cccs2)cc1	7%	4%	1.2µM*	i	i	-2%
Cc1ccc(-n2ncc3c(NNC(=O)c4ccco4)ncnc32)cc1C	-14%	-7%	2%	i	i	-4%
CC(NC(=O)CC(c1ccccc1)c1cc(Cl)ccc1O)c1ccccc1 (centres undefined)	14%	-15%	?	21µM*	?	?
CCN([C@H](CO)CC(C)C)S(=O)(=O)c1ccccc1	-32%	-1%	9%	i	i	7%
CCOC(=O)C1=C(C)NC2=C(C(=O)C(C(=O)OCC)C(c3ccco3)C2)C1c1ccccn1 (centres undefined)	6.5µM*	1%	373%[0.0737 µM]	i	i	12%
COC(=O)c1cn(NC(=O)/C=C/c2cc(OC)ccc2OC)c(=O)c2ccccc12	3%	-5%	-31%	8.2µM*	i	-7%
CCCCNC(=O)COC(=O)c1c2c(nc3ccccc13)CCC2	-5%	-10%	-2%	i	i	-13%
CC(NC(=O)c1ccc([N+](=O)[O-])o1)C1CC2CCC1C2 (centres undefined)	10µM*	?	12µM*	?	?	?
Cc1ccc(C(=O)NC(=S)N2CCN(c3ccccc3F)CC2)cc1	23µM*	0%	2%	i	?	-8%
COc1ccccc1N=CC=C1OC(C)(C)C(C)(C)O1	?	-18%	21µM*	i	i	?
CC1(C)CC(=O)c2sc(NS(=O)(=O)c3ccc(Cl)cc3)nc2C1	-28%	1%	-18%	i	i	4%
O=C(O)c1ccc(N/N=C/c2ccc3c(c2)OCO3)cc1	10%	18µM*	3%	?	21µM*	23µM*
CCN1CCCc2cc(CN(CCN3CCOCC3)C(=S)Nc3cccc(C)c3)ccc21	26%	-19%	5%	i	?	-12%
N#Cc1cccc(NC(=O)CNc2cccc(S(=O)(=O)N3CCCCC3)c2)c1	-2%	?	10%	?	i	-23%
COc1ccc(NC(=O)c2cc3ccccc3oc2=O)c(OC)c1	0%	14%	7%	i	i	4%
Cc1sc2ncn(CC(=O)Nc3ccc(C(F)(F)F)cc3)c(=O)c2c1S(=O)(=O)N1CCN(C)CC1	.	.	.	?	i	.
